From PubChem BioAssay
In the library only some 19% were active in any assay of this set; here they are far more common.
HepG2 tox: counter-screen for TGF-b inhibitors: cytotoxicity in HepG2 cells. HepG2 CAGA-GFP viability, ATP luminescence, 18 h. Potency, µM (top dose mostly 46.1 µM), inactives show at the highest dose activity change, negative = cytotoxicity, actives largely listed as cytotoxic. actives 0.76% (n = 410,000). AID 588856; note: potency is the fitted concentration of half-maximal effect
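HepG2 CAGA-GFP cells (1000/well, DMEM with 1% FBS) received compound, then TGF-beta at 500 pg/mL final, and were incubated 18 hours at 37 degrees C. Viability was read by CellTiter-Glo luminescence. Media-only wells were set as complete cell-killing and DMSO as no toxicity.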
DT40 TDP1 CPT: DT40-hTDP1 cell growth loss with CPT; actives 12% (n = 420,000); Potency, µM (series often up to 46.2 µM), for inactives: at the highest dose activity change, negative = growth inhibition, hits mostly inhibitors; chicken DT40 Tdp1-/-;hTDP1 cells + 20 nM CPT, ATP luminescence, 48 h; note: potency is the fitted concentration of half-maximal effect; % is set by controls: 0 for no effect and ±100 for the full control effect; nearly all actives have a fitted effect of over 55% in size
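Chicken DT40 Tdp1-/- cells complemented with human TDP1, 400 cells/well, exposed to compounds plus 20 nM camptothecin for at least 48 h at 37 C; viability read as ATP content by CellTiter-Glo luminescence.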
TDP1 cell noCPT: qHTS for Inhibitors of human tyrosyl-DNA phosphodiesterase 1 (TDP1): qHTS in cells in absence of CPT | DT40 Tdp1-/- hTDP1 cells, no CPT, ATP luminescence, 48 h | Potency, µM (top dose mostly 46.2 µM), inactives show at the top dose activity change, negative = growth inhibition, most hits filed as inhibitors | actives 15% (n = 420,000) | AID 686978, 2013; note: potency is the fitted concentration of half-maximal effect; % is set by controls: 0 for no effect and ±100 for the full control effect; nearly all actives have a fitted effect of over 55% in size
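Cells were dispensed at 400 per well, compounds added by pin tool, plates incubated ≥48 hr at 37 °C, then CellTiter-Glo added for 30 min at room temperature before luminescence reading. Line: DT40 Tdp1-/- complemented with hTDP1; camptothecin omitted.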
IL-1B inflam inh: inhibitors of inflammasome signaling (IL-1 beta secretion); THP-1 LPS/ATP IL-1B secretion, AlphaLISA, 16 h; active compounds read low; activity change, % at 57.5 µM; actives 4.7% (n = 360,000); in the data active = activity change below about -50%; inconclusive = mostly about -30% to -49%; note: % is set by controls: 0 for no effect and ±100 for the full control effect
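Secreted IL-1B measured by AlphaLISA bead assay after 16 h compound exposure of THP-1 cells; compounds (final up to 57.5 uM) added 1 h before LPS (250 ng/mL) and ATP (1.25 mM) stimulation; lower signal means less secretion.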
TGFb SMAD3 inh: blocks TGF-b signaling; HepG2 CAGA-GFP TGF-b/SMAD3 reporter, GFP fluorescence, 18 h; TGF-beta stimulated, 500 pg/mL final; Potency, µM (highest dose often 46.1 µM), for inactives: at the top dose activity, negative = inhibition, hits mostly inhibitors; AID 588855; actives 1.2% (n = 410,000); note: potency is the fitted concentration of half-maximal effect; % is set by controls: 0 for no effect and ±100 for the full control effect; nearly all actives have a fitted effect of over 65% in size
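HEPG2 CAGA-GFP cells (1000/well, DMEM with 1% FBS) were pre-incubated 2 h at 37 degrees C, given compound by pin tool, then stimulated with TGF-beta at 500 pg/mL final for 18 h before per-cell GFP fluorescence imaging.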
S-ASM inh: inhibitors of human secretory acid sphingomyelinase. actives 0.006% (n = 340,000). P17405. placental ASM, HMU-PC fluorogenic substrate, 60 min. Potency, µM (titrated, usually from 57.5 µM), for inactives: top-dose activity change, negative = inhibition, actives largely listed as inhibitors; note: potency is the fitted concentration of half-maximal effect
Target sequence (P17405 47-631 limits assumed): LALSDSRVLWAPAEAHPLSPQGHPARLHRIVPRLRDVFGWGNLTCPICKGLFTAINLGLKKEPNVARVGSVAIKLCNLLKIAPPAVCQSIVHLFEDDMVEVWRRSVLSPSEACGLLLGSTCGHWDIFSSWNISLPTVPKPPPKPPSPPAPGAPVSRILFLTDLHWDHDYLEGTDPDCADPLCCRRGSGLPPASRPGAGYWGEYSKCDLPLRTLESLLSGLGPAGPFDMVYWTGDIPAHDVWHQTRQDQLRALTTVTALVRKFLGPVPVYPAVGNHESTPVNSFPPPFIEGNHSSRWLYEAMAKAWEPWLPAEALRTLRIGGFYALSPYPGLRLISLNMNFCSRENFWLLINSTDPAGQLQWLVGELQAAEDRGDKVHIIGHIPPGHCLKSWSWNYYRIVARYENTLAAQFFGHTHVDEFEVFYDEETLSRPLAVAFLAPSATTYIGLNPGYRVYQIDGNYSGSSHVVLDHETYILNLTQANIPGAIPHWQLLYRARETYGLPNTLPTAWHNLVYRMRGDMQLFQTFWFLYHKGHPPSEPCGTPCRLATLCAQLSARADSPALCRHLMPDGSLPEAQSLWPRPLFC
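Fluorescence read-out (Ex 386 nm, Em 447 nm) after stopping the reaction at pH 10. Enzyme: ASM from human placenta; substrate HMU-PC0, 9 uM final; 60 min, 37 °C. Compound preincubation 10 min, ambient temperature.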
* = called active by the depositor; u = inconclusive; x = no result given; ! = not active in a repeat. Unless noted, calls come from the whole dose curve; as a rule, active = well fitted curve in the direction sought with a large enough effect; inconclusive = small, poorly fitted or top-dose-only effect, or another doubt; inactive = no such curve, though single readings can be large; an effect the other way counts as inactive or inconclusive.

SMILES	HepG2 tox	DT40 TDP1 CPT	TDP1 cell noCPT	IL-1B inflam inh	TGFb SMAD3 inh	S-ASM inh
CSc1nc2sc3c(c2c(=O)n1Cc1ccccc1)CCC(C(C)(C)C)C3 (stereo unspecified)	-17%	-15%	u	x	0%	x
COc1ccccc1OC(C)C(=O)Nc1cccc(-c2nc3ccccc3o2)c1 (stereo unspecified)	-23%	u	21µM*	x	61%	x
Cc1ccc(C(=O)N2CCCC(N3CCN(c4ccccc4C)CC3)C2)c(=O)[nH]1 (stereo unspecified)	-4%	5%	-24%	-7	0%	-10%
CN(C)c1ccc(NC(=O)CSc2nc3ccccc3c(=O)n2C2CCCCC2)cc1	-4%	u	18µM*	-51*	17%	-18%
CN1NC(c2ccccc2)NN(C)C1=O	-10%	18µM*	-29%	-13	9%	x
O=C(CN1C(=O)NC(Cc2c[nH]c3ccccc23)C1=O)NC1CCCCC1 (stereo unspecified)	13%	-13%	-12%	22	19%	3%
C/C(=N\NC(N)=O)c1ccc(Cl)s1	2%	1%	4%	14	11%	-2%
COc1nc(-c2ccccc2)cc(C(F)(F)F)n1	5%	0%	-14%	13	36%	0%
Cc1cccc(N2CCN(C(=O)CCNS(=O)(=O)c3ccc4c(c3)CCN4C(=O)C3CC3)CC2C)c1 (stereo unspecified)	-20%	5.8µM*	8.2µM*	x	-1%	x
Cc1cc2c(cc1NS(=O)(=O)c1ccc(Br)cc1)n(C)c(=O)c(=O)n2C	-9%	u	u	x	9%	x
Cc1cc(C)c(NC(=O)CSc2nc(=O)n3cc(C)ccc3n2)c(C)c1	-20%	u	u	2	4%	x
CCNc1ncc2nc(CCc3ccccc3)c(=O)n(CCOC)c2n1	x	10%	-15%	x	x	x
Cc1cc(C)cc(N2CCn3c2nc2c3c(=O)n(C/C=C/c3ccccc3)c(=O)n2C)c1	1%	-3%	-6%	x	2%	x
CC[N+]1(CC)CC2=Cc3c(ccc4ccccc34)C(C)C2C1 (stereo unspecified)	9%	5.8µM*	13µM*	-16	7%	1%
CN(C)S(=O)(=O)c1cccc(NC(=O)CN2C(=O)NC3(CCc4ccccc4C3)C2=O)c1 (stereo unspecified)	-1%	-22%	-26%	16	5%	-3%
CCCOc1ccc(N/C=C/C(=O)c2cc(OC)c(OC)c(OC)c2)cc1	-26%	u	23µM*	-8	-13%	1%
CCOC(=O)C1=NN(c2cccc(C)c2)C2(S1)SC(C(C)=O)=C(C)N2c1ccccc1 (stereo unspecified)	-9%	1%	23%	-17	-1%	2%
CCCOc1ccc(NC(=O)CC2C(=O)N(Cc3ccccc3)C(=S)N2Cc2cccs2)cc1 (stereo unspecified)	-24%	9.2µM*	21µM*	u	u	-1%
COC(=O)c1sc(S(=O)(=O)N2CCN(c3ccccc3F)CC2)c(C(=O)OC)c1C	2%	15µM*	u	2	6%	-4%
COc1ccc([C@H]2/C=C\CN(C(=O)[C@H](Cc3ccccc3)NC(=O)OCC3c4ccccc4-c4ccccc43)CC(=O)N2Cc2ccc(F)cc2)cc1	-25%	21µM*	u	-26	-2%	-7%
CCOc1ccc(/C=N/OCC(=O)NC(c2ccccc2)c2ccccc2)cc1	-24%	-74%	u	32	22µM*	-13%
O=C(Oc1ccccc1)N1CCC2(CC1)CCN(c1ncccn1)CC2	x	-28%	u	x	x	x
Cc1ccc(-c2nnc(Nc3cccc(Br)c3)c3ccccc23)cc1S(=O)(=O)N1CCCCC1	-14%	-25%	-24%	x	-10%	x
O=C(c1[nH]c(C(F)(F)F)nc1-c1ccccc1)N1CCN(c2ncccn2)CC1	-44%	29µM*	u	-1	-2%	x
CCN(CC)S(=O)(=O)c1ccc(C)c(NC(=O)COC(=O)[C@@H]2CCCN2C(=O)c2cccs2)c1	11%	4%	9%	10	-17%	0%
SMILES	HepG2 tox	DT40 TDP1 CPT	TDP1 cell noCPT	IL-1B inflam inh	TGFb SMAD3 inh	S-ASM inh
Cc1oc(-c2ccc(Cl)cc2)nc1CSCC(=O)NC1CCN(Cc2ccccc2)CC1	-21%	u	u	-61*	u	0%
COC(=O)c1cccc(F)c1C(=O)c1cccc2ccccc12	6%	8%	3%	8	-8%	-2%
Cc1ccc2c(c1)C(=O)OC(C(=O)Nc1ncc(Cc3ccc(C(C)C)cc3)s1)C2 (stereo unspecified)	-6%	x	x	x	0%	x
Cc1ccc2nc(-c3ccsc3)c(Nc3ccc(C(C)C)cc3)n2c1	2%	-19%	-9%	x	-4%	x
Cn1c(O)c(C(C#N)=C2N=c3ccccc3=N2)c2ccccc21	-12%	8.2µM*	12µM*	30	-13%	-15%
COc1ccc(NS(=O)(=O)c2ccc(OC)c(NC(=O)CNC(=O)c3ccc(OC)cc3)c2)cc1	-13%	-25%	-19%	0	-22%	-1%
O=c1cc(CN2CCN(C/C=C/c3ccccc3)CC2)c2cc(O)c(-c3ccccc3)cc2o1	-14%	18µM*	18µM*	u	-2%	56%
FC(F)(F)c1cccc(NC(=S)NCc2ccccn2)c1	4%	-13%	-9%	-3	4%	1%
CCOCCCNC(=O)CCC(=O)NNc1nc2ccccc2c2nc(-c3ccccc3)nn12	-18%	u	12µM*	30	-6%	0%
Cc1c(-n2cc(C(=O)O)c(=O)c3cc(F)c(N4CCCC4)c(F)c32)c(=O)n(-c2ccccc2)n1C	-13%	16µM*	23µM*	-16	-7%	10%
Cc1nc2ccccn2c1C(=O)NNS(=O)(=O)c1ccc(C(C)(C)C)cc1	0%	8.2µM*	6.5µM*	2	10%	2%
COc1ccc(NC(=S)N/N=C2\CC(C)(C)Oc3ccc(OC)cc32)cc1	2%	5.8µM*	4.1µM*	-12	-13%	7%
Cc1ccc(C(=O)CC(c2cccs2)S(=O)(=O)c2ccc(C)cc2)cc1 (stereo unspecified)	-1%	u	15µM*	-8	u	3%
CCc1ccc(-n2c(N3CCN(c4ccc(F)cc4)CC3)nc3ccccc3c2=O)cc1	-19%	23µM*	12µM*	x	u	x
CSc1ccccc1NC(=O)COC(=O)Cc1ccsc1	-19%	-10%	-10%	14	-5%	3%
COC(C[C@@H]1O[C@@H]1C(=O)COCc1ccccc1)OC	-9%	18µM*	u	51	-3%	5%
Cc1ccc2nc(-c3ccc(C)c(NC(=O)COc4ccc(Cl)cc4)c3)oc2c1	4%	u	u	x	19%	x
